Laboratory results as given in PubChem BioAssay (NCATS).
Inconclusive results are not listed. The source made the active and inactive calls. Calls come from the whole dose curve; as a rule, active = well fitted curve in the direction sought with a large enough effect; inconclusive = small, poorly fitted or top-dose-only effect, or another doubt; inactive = no such curve, though single readings can be large; an effect the other way counts as inactive or inconclusive.

What was measured:
[1] = qHTS for differential inhibitors of proliferation of Plasmodium falciparum line 7G8 (AID 1815);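 note: potency is the fitted concentration of half-maximal effect; parasite growth measured after three days of incubation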
[2] = qHTS for differential inhibitors of proliferation of Plasmodium falciparum line GB4 (AID 1816); conditions: Potency: Plasmodium falciparum GB4 proliferation inhibition;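 note: potency is the fitted concentration of half-maximal effect; parasite growth measured after 72 h incubation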
[3] = qHTS for differential inhibitors of proliferation of Plasmodium falciparum line 3D7 (AID 1876); note: potency is the fitted concentration of half-maximal effect
[4] = qHTS for differential inhibitors of proliferation of Plasmodium falciparum line D10 (AID 1877);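 note: potency is the fitted concentration of half-maximal effect; parasites grown with compound for 72 h before DNA staining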
[5] = qHTS for differential inhibitors of proliferation of Plasmodium falciparum line W2 (AID 1883); conditions: Potency: Plasmodium falciparum W2 proliferation inhibition;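 note: potency is the fitted concentration of half-maximal effect; parasites grown with compound for 72 h before lysis and staining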
[6] = qHTS for differential inhibitors of proliferation of Plasmodium falciparum line HB3 (AID 1886); conditions: Potency: Plasmodium falciparum HB3 proliferation inhibition;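 note: potency is the fitted concentration of half-maximal effect; parasites grown with compound for 72 h before SYBR Green readout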
[7] = molecular target: Ferritin light chain (Equus caballus) (UniProt P02791); assay: qHTS Validation Assay for Identification of Novel General Anesthetics (AID 2323); note: series mostly up to about 77 µM
Chain of Ferritin light chain (Equus caballus) (P02791 2-175 limits assumed): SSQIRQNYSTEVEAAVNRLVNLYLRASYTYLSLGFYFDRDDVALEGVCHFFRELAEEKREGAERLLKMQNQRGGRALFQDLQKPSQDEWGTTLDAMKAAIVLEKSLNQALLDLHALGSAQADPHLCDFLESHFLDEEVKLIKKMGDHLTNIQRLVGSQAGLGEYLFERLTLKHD
Outline: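 Competitive displacement of profluorescent 1-aminoanthracene (1-AMA, 50% saturated solution in PBS) from 10 uM horse-spleen apoferritin. Compounds incubated 10 min at room temperature; fluorescence read at 380 nm excitation/535 nm emission, normalized to free 1-AMA and complex, fitted with four-parameter Hill equation.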

[8] = molecular target: ATP-dependent DNA helicase Q1 (Homo sapiens) (UniProt P46063); assay: qHTS Validation Assay for Inhibitors of RecQ-Like Dna Helicase 1 (RECQ1) (AID 2353)
Chain of ATP-dependent DNA helicase Q1 (Homo sapiens) (P46063 whole entry, looked up): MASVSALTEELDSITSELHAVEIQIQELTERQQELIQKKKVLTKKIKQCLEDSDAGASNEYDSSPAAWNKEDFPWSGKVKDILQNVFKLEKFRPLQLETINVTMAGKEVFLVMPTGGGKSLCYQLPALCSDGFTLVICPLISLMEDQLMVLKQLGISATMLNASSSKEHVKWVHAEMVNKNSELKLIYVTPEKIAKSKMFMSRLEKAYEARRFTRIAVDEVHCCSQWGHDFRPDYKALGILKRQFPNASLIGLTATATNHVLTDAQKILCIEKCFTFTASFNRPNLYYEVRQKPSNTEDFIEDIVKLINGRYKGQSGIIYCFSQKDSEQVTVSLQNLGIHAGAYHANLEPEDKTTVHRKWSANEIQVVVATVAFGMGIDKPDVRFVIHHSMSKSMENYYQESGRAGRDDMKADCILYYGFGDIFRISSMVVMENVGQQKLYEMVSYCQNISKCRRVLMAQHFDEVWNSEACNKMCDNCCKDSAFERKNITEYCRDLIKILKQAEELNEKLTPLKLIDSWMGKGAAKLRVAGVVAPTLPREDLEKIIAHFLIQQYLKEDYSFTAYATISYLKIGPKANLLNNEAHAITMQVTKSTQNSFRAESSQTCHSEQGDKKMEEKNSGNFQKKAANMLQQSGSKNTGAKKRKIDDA
Outline: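 50 nM RECQ1T1 preincubated 15 min with compound in Tris pH 8.0 buffer with MgCl2, DTT, Tween-20 and 2.5 ug/ml poly(dI-dC); started with 200 nM TAMRA/BHQ-2 forked duplex and 2 mM ATP. Unwinding read as fluorescence (525/598 nm), two reads 2 h apart.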

[9] = Validation screen for small molecules that induce DNA re-replication in MCF 10A normal breast cells (AID 463097); note: nearly all actives have a fitted effect of over 60% in size
Outline: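 Readout: Hoechst nuclear fluorescence intensity, 405 ex / 500-530 em, by scanning plate imager; re-replication scored as increase in nuclei with elevated DNA content. Cells exposed to compound 48 hr, 37 C, 5% CO2 beforehand.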

[10] = Quantitative high throughput screen for delayed death inhibitors of the malarial parasite plastid, 96 hour incubation (AID 488745); note: potency is the fitted concentration of half-maximal effect; nearly all actives have a fitted effect of over 70% in size
Outline: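 Growth of reporter-bearing P. falciparum in red cells is measured after 96 h with compound, covering two erythrocytic cycles. Luminescence from the integrated luciferase serves as the growth signal.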

[11] = Quantitative high throughput screen for delayed death inhibitors of the malarial parasite plastid, 48 hour incubation (AID 488752); note: potency is the fitted concentration of half-maximal effect; nearly all actives have a fitted effect of over 65% in size
Outline: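 One parasite generation (48 h, 37 C, 5% CO2) of luciferase-reporter P. falciparum in erythrocytes is run with test compound; decreased luminescence indicates inhibited growth.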

[12] = molecular target: M-phase phosphoprotein 8 (Homo sapiens) (UniProt Q99549); assay: qHTS Validation Assay for Inhibitors for MPP8 Chromodomain Interactions with Methylated Histone Tails (AID 488949);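 note: AlphaScreen signal from MPP8 chromodomain bound to biotinylated H3K9me3 peptide; top concentration of the series differs between compounds; nearly all actives have a fitted effect of over 55% in size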
Chain of M-phase phosphoprotein 8 (Homo sapiens) (Q99549 whole entry, looked up): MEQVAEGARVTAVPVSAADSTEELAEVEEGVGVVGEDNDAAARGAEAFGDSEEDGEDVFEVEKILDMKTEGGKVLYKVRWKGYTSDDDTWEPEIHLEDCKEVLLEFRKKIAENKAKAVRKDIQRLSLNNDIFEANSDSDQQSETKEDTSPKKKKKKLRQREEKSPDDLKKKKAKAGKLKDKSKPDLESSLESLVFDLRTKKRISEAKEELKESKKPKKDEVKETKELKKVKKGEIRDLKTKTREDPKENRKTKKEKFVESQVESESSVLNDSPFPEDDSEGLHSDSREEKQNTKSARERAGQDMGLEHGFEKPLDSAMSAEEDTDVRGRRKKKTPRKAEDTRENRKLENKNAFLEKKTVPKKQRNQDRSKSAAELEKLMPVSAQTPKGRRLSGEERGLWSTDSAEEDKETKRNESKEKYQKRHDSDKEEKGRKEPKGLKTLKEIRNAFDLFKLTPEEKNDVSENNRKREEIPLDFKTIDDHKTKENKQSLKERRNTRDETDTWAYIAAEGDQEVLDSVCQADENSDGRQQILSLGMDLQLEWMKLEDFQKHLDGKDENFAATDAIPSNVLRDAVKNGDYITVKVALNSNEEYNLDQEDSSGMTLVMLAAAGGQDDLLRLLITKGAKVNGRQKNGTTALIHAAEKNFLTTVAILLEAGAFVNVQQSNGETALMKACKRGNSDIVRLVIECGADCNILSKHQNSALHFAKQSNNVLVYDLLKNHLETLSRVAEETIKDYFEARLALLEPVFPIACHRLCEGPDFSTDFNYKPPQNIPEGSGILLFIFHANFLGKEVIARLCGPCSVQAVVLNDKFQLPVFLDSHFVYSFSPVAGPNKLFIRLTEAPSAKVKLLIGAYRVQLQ
Outline: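 MPP8 (50 nM) was preincubated with biotinylated H3(1-18)K9me3 peptide (50 nM) in PBS pH 7.4, 0.01% Tween-20 for 30 min at room temperature, then with compounds for 30 min; binding was detected by AlphaScreen.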

[13] = molecular target: Transient receptor potential cation channel subfamily V member 1 (Homo sapiens) (UniProt Q8NER1); assay: HTS Assay for Compounds that Act as Enhancers of the Vanilloid Receptor 1 (AID 488979)
Chain of Transient receptor potential cation channel subfamily V member 1 (Homo sapiens) (Q8NER1 whole entry, looked up): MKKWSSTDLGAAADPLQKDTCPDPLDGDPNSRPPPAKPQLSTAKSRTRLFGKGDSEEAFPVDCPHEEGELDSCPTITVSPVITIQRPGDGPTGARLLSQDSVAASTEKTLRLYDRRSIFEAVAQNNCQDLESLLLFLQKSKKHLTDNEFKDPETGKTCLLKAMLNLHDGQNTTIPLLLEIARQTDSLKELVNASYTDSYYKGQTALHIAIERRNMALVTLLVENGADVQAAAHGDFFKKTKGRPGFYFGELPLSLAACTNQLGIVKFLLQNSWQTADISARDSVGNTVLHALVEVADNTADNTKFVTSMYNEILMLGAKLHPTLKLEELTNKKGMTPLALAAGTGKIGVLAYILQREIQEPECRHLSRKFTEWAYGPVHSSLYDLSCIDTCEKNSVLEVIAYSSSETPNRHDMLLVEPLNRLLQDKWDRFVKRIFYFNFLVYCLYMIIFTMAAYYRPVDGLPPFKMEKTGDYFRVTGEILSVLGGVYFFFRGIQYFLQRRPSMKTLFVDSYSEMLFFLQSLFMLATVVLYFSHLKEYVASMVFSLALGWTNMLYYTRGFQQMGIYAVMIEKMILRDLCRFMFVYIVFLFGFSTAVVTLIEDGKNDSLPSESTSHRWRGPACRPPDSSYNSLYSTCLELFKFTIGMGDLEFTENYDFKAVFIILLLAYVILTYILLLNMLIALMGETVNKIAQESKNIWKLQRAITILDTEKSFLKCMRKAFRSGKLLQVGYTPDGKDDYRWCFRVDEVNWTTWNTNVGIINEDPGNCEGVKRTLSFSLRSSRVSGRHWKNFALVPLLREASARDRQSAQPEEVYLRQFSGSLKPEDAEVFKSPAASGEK
Outline: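 TRPV1-expressing cells loaded with Fluo-8 calcium dye; compounds added and calcium influx read kinetically for 3 min (agonist phase), then capsaicin at EC20 added and read 2 min more for enhancement. Fluorescence ex 480/em 520 nm.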

[14] = molecular target: Thyrotropin receptor (Homo sapiens) (UniProt P16473); assay: qHTS Assay for Antagonists of the Thyroid Stimulating Hormone Receptor (AID 488980); note: series mostly up to about 58 µM
Outline: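 HEK293 cells transfected with human TSHR, suspended in HEPES-buffered HBSS with 70 uM RO 20-1724, were treated with compounds plus TSH at EC80 (4 nM final). cAMP was measured by competitive HTRF (cryptate anti-cAMP antibody, cAMP-d2 acceptor).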

[15] = molecular target: Galactokinase (Homo sapiens) (UniProt P51570); assay: qHTS Validation Assay for Inhibitors of Human Galactokinase (GALK) (AID 493189)
Chain of Galactokinase (Homo sapiens) (P51570 whole entry, looked up): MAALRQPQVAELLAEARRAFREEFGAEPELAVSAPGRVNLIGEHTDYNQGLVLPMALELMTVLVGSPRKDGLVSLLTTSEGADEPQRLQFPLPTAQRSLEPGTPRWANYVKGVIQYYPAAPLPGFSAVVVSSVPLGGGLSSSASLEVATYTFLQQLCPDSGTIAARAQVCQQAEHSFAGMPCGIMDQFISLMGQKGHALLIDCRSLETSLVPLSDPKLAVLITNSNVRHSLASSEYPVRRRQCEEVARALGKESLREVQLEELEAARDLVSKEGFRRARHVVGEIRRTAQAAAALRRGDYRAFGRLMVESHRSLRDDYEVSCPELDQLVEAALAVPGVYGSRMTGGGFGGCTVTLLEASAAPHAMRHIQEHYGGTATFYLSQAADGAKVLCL
Outline: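 GALK (5 nM) with 35 uM ATP and 100 uM galactose in HEPES pH8.0, MgCl2, NaCl, DTT, BSA; 1 h at room temperature. Residual ATP read by Kinase-Glo Plus luminescence after 10 min.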

[16] = Validation screen for small molecules that induce DNA re-replication in SW480 colon adenocarcinoma cells (AID 504364)
Outline: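 Cells are treated 48 hr with test compound, stained 40 min with Hoechst at 37 C, and scanned for nuclear fluorescence; compounds inducing re-replication increase nuclei with elevated intensity.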

[17] = molecular target: DNA dC->dU-editing enzyme APOBEC-3G (Homo sapiens) (UniProt Q9HC16); assay: qHTS for inhibitors of Vif-A3G interactions: Validation (AID 588379)
Chain of DNA dC->dU-editing enzyme APOBEC-3G (Homo sapiens) (Q9HC16 whole entry, looked up): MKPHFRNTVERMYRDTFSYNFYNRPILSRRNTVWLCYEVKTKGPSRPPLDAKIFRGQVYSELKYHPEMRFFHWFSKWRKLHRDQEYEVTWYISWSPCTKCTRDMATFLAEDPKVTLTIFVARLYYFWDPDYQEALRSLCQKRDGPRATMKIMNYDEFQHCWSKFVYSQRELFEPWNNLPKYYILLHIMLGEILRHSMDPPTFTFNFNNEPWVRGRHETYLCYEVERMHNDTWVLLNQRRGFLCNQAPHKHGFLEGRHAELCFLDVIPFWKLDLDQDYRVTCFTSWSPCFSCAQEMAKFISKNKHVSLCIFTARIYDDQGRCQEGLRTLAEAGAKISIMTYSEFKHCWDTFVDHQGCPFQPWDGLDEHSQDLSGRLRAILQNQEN
Outline: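 HeLa cells stably expressing Vif and A3G-eYFP, 700 cells/well, incubated overnight at 37 deg C, then exposed to compound overnight at 37 deg C. Inhibition of Vif-mediated degradation read as increased yellow fluorescence (Ex 488/Em 500-530) by laser-scanning cytometry.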

[18] = molecular target: Voltage-gated inwardly rectifying potassium channel KCNH2 (Homo sapiens) (UniProt Q12809); assay: qHTS Assay for Small Molecule Inhibitors of the Human hERG Channel Activity (AID 588834);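 note: top concentration of the series differs between compounds; lower thallium flux fluorescence means stronger hERG block; nearly all actives have a fitted effect of over 50% in size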
Chain of Voltage-gated inwardly rectifying potassium channel KCNH2 (Homo sapiens) (Q12809 whole entry, looked up): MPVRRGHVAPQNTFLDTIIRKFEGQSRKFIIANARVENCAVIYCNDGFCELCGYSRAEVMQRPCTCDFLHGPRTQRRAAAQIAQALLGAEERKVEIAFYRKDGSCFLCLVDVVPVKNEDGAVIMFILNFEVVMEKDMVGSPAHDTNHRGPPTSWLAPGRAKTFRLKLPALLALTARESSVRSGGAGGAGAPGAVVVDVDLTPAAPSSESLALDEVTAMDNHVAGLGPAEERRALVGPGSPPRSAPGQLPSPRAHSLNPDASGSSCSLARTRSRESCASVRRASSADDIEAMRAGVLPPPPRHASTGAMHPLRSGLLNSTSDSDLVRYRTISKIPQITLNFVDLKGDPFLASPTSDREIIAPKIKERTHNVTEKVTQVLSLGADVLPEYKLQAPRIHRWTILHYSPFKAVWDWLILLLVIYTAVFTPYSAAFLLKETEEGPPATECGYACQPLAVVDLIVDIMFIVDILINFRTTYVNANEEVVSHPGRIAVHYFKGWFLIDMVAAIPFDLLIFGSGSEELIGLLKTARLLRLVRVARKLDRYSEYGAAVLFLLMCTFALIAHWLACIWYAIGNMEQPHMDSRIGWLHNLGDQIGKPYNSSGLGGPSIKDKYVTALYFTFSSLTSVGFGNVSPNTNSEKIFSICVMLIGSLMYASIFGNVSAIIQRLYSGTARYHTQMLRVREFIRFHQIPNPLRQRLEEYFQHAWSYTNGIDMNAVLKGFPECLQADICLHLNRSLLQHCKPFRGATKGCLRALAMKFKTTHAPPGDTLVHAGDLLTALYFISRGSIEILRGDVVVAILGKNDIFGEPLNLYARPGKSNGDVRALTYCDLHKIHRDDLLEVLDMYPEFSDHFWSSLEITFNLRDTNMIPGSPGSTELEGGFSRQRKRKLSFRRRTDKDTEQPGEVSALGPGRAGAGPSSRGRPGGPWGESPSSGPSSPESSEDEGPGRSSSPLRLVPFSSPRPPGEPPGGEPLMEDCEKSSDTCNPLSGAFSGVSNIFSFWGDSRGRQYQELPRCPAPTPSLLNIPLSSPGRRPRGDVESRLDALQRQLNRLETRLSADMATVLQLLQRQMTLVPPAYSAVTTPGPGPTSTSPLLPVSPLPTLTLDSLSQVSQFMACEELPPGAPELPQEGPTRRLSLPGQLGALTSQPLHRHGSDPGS
Outline: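 U2OS cells transduced with hERG via BacMam (MOI ~100), plated 2000/well, loaded with FluxOR thallium dye, compound ~10 min, then stimulation buffer; fluorescence decrease read kinetically; AC50 from Hill fits.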

[19] = system: Zika virus NS2B-NS3 protease; assay: Primary screen GU AMC qHTS for Zika virus inhibitors (AID 1347154); note: nearly all actives have a fitted effect of over 70% in size
Outline: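 Unlinked Zika NS2B hydrophilic domain/NS3 protease domain noncovalent complex (25 nM final) in 10 mM Tris-HCl pH 8.0, 0.01% Tween 20, with AMC peptide substrate. Fluorescence (ex 340, em 450 nm) change over 15 min, room temperature; percent inhibition fitted to 4-parameter Hill equation.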

[20] = Primary qHTS for small molecule stabilizers of the endoplasmic reticulum resident proteome: Secreted ER Calcium Modulated Protein (SERCaMP) assay (AID 1508630)
Outline: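 GLuc-SERCaMP-expressing SH-SY5Y cells, pretreated 16 h with compound, are challenged with thapsigargin to empty ER calcium stores; after 4 h, coelenterazine is added directly to the medium and luminescence is imaged.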

Measured: Potency

COC(=O)c1c(-c2cc(OC)c(OC)c(OC)c2)c2ccnc(OCc3ncccn3)c2c(=O)n1Cc1ccnc(C)c1
active: [1] 3.98 µM | [2] 4.47 µM | [3] 2 µM | [4] 4.47 µM | [5] 2.51 µM | [6] 2.82 µM | [10] 5.86 µM | [11] 9.28 µM
inactive: all other assays above
